Bioassay records (PubChem)
Shiga toxin inh: A qHTS for Small Molecule Inhibitors of Shiga Toxin. Vero cells, Shiga toxin protein synthesis inhibition reporter. inhibition, % at 38.7 µM. 9.2% of 290,000 active; in the data active = inhibition mostly above about 28%, no sharp cut-off; inactive = mostly below about 43%; also: 0% is about no effect
HCMV antiviral: qHTS Assay for inhibitors of the human cytomegalovirus (HCMV); activity change, negative = inhibition, % at 57.5 µM; AID 1259415, 2018; 4.5% of 410,000 active; HFF cells, HCMV-luciferase reporter, 72 h; active compounds read low; in the data active = activity change below about -60%; inconclusive = no clear call, values can overlap the other calls; inactive = above about -39%; also: % is scaled to controls: 0 for no effect and ±100 for the full control effect
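Human foreskin fibroblasts infected with luciferase-reporter HCMV at MOI 1 PFU/cell, compounds at two doses. Luciferase measured 72 h post infection; normalized to buffer-only basal and Salinomycin (10uM) controls.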
CHX counter: Cycloheximide Counterscreen for Small Molecule Inhibitors of Shiga Toxin. AID 2314, 2010. cell reporter, cycloheximide protein synthesis inhibition counterscreen. 12% of 300,000 active. max response, %; in the data active = max response mostly above about 13%, no sharp cut-off; inactive = mostly below about 14%; also: read at 38.3 µM for the half of the compounds with a filed dose; 0% is about no effect
Pf growth 96h: Primary qHTS for delayed death inhibitors of the malarial parasite plastid, 96 hour incubation; P. falciparum luciferase reporter growth, 96 h; Potency, µM (doses to about 28.7 µM), for the others: top-dose activity change, negative = inhibition, most hits filed as inhibitors; 6.9% of 320,000 active; AID 504834, 2011; also: potency is read from the fitted curve at half-maximal effect; % is scaled to controls: 0 for no effect and ±100 for the full control effect
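Luminescence readout: decreased luciferase signal marks inhibited growth of reporter-expressing P. falciparum in infected red cells (2% hematocrit, 0.05% parasitemia final), exposed to compound two generations (96 h, 37 C, 5% CO2).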
HCV inhibitor: qHTS Assay for Inhibitors of Hepatitis C Virus (HCV); Huh7.5.1 HCVcc-Cre infection, luciferase reporter, 44 h; Potency, µM (highest dose often 41.8 µM), without a hit: at the top dose activity change, negative = inhibition, hits mostly inhibitors; 3.4% of 340,000 active; AID 651820, 2012; also: potency is read from the fitted curve at half-maximal effect; % is scaled to controls: 0 for no effect and ±100 for the full control effect
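Seed cells (1,000/well) for 4 h; treat with compound and infect with HCVcc-Cre, moi about 0.5. Incubate 44 h, then detect luciferase activity.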
Pf growth 48h: Primary qHTS for delayed death inhibitors of the malarial parasite plastid, 48 hour incubation; 5.9% of 310,000 active; Potency, µM (highest dose often 28.7 µM), for inactives: top-dose activity change, negative = inhibition, most hits filed as inhibitors; P. falciparum luciferase growth in erythrocytes, 48 h; also: potency is read from the fitted curve at half-maximal effect; % is scaled to controls: 0 for no effect and ±100 for the full control effect
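Cell-based growth assay: transgenic P. falciparum expressing firefly luciferase, cultured in red cells within RPMI 1640 containing 0.5% w/v Albumax, 24 mM bicarbonate and gentamycin. A drop in luciferase activity indicates inhibition.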
The depositor's hits bear a star; i = inactive; ? = inconclusive; . = no result shown; ! = repeats disagree; [ ] = another dose, or the depositor's remark. A selection: hits, their analogues and other compounds. The true share with any hit is near 21%. Unless noted, calls follow the shape of the dose curve; as a rule, active = well fitted inhibition curve with a large enough effect; inconclusive = small, poorly fitted or top-dose-only effect, or another doubt; inactive = no such curve, though single readings can be large or run the other way.

SMILES	Shiga toxin inh	HCMV antiviral	CHX counter	Pf growth 96h	HCV inhibitor	Pf growth 48h
CCOC(=O)CC(=O)CSc1nc2c(cc1C#N)CCCCC2	84*	49	46*	?	-20%	6%
O=C(O)CSc1ccc2ccccc2n1	-4	-23	-1	?	-3%	16%
CC[C@@]1(O)C(=O)OCc2c1cc1n(c2=O)Cc2cc3c(O)cccc3nc2-1	-7	.	-3	.	.	.
CCC(C)(C)NC(=O)Nc1cc(Cl)ccc1OC	-5	-61*	-1	-1%	?	?
CN(C)c1ccc(N=Nc2ccccc2C(=O)OCC(=O)Nc2ccccc2C(F)(F)F)cc1	56*	-75*	37*	9.3µM*	0%	?
O=C(NCc1nc(-c2ccc(Cl)cc2)no1)c1ccco1	5	-22	11	?	?	43%
CC(=O)Nc1ccc(N2CCCC2)cc1	-12	29	-1	.	-2%	?
Cc1ccc(-c2cc(C(=O)Oc3ccc(C#N)cc3)no2)cc1	.	4	.	.	.	.
COc1cc(NC2c3ncccc3C(=O)N2Cc2ccco2)cc(OC)c1 (stereo not drawn)	-1	40	9	3.7µM*	1%	?
CC(=O)OC[C@]12CCC(C)=C[C@H]1O[C@@H]1[C@H](O)[C@@H](OC(C)=O)[C@@]2(C)[C@]12CO2	-28	-77*	-11	?	?	0.0033µM*
COc1ccc(-c2csc(NC(=O)c3ccc(OCC(=O)N4CCOCC4)c(OC)c3)n2)cc1OC	19	-82*	-1	?	?	9.3µM*
O=S(=O)(c1ccc(F)cc1)N(CC(O)Cn1c2ccccc2c2ccccc21)c1ccccc1 (stereo not drawn)	.	-33	.	.	.	.
Cc1ccccc1CN1CCC(n2nccc2NC(=O)CCOc2ccccc2)CC1	-3	0	2	4.1µM*	-5%	?
COc1cccc(OCc2cc(C(=O)N(C)CCC3CCCCO3)no2)c1 (stereo not drawn)	152*	5	75*	?	-24%	7%
CCN(CC)Cc1nc2c(c(=O)[nH]1)C(CC)(CC)Cc1ccccc1-2	-3	?	-2	-140%	-28%	9.3µM*
CCOC(=O)c1ccccc1NC(=O)COC(=O)CSC(C)C(=O)Nc1cc(C)on1 (stereo not drawn)	-7	63	-3	2%	-8%	-3%
Cc1ccc(C(=O)CC(=O)c2ccc(C)cc2O)cc1	87*	49	39*	7.4µM*	?	-61%
COC(=O)c1ccccc1NC(=S)N(Cc1ccc2c(c1)OCO2)Cc1cc2cc(OC)ccc2[nH]c1=O	-6	?	-1	31%	11µM*	?
COc1cc(OC)cc(C(=O)Nc2cccc3ccccc23)c1	6	37	7	13%	-7%	-12%
Cc1cc(C)c(OCC(=O)OCC(=O)NC2CCC(C)CC2)c(C)c1 (stereo not drawn)	.	-4	.	32%	9%	17%
CC(C)N(CCCNC(=O)c1ccc(N2CCCC2=O)cc1)Cc1ccccc1	9	0	3	1.3µM*	12%	-4%
CSC1=NCCN1C(=O)C12CC3CC(CC(C3)C1)C2	-10	-8	-1	?	-15%	9.3µM*
COc1ccc(C(=O)Nn2c(CC(C)C)nc3cc(Cl)ccc3c2=O)c(OC)c1	-6	26	-1	?	-27%	-7%
c1ccc(OCCOCCSc2ncccn2)cc1	45	47	20*	-11%	23%	54%
N#CCC1c2ccccc2CCN1C(=O)Nc1cccc(C(F)(F)F)c1 (stereo not drawn)	-2	-38	5	?	5%	?
SMILES	Shiga toxin inh	HCMV antiviral	CHX counter	Pf growth 96h	HCV inhibitor	Pf growth 48h
Cc1ccccc1Cn1ccc(NC(=O)c2nn3cccnc3c2Cl)n1	47	0	22*	-45%[5.75 µM]	-10%	2%
Cc1cc(C(=O)Nc2ccc(S(=O)(=O)N3CCCC3)cc2)no1	31	16	-2	?	-23%	?
NC(=O)c1ccc(NCCCN2CCOCC2)c([N+](=O)[O-])c1	-17	-26	-3	-1%	3%	8%
c1cncc(-c2nc(N3CCCCCC3)c3ccccc3n2)c1	-11	-31	-3	.	?	0.47µM*
C[C@@]12C(=O)N(Cc3ccco3)CC(=O)N1[C@H]1c3cc(Cl)ccc3OC[C@@H]1[C@@H]2c1ccccc1	.	6	.	.	?	.
COc1ccc(C)cc1S(=O)(=O)N(CC(=O)Nc1cc([N+](=O)[O-])ccc1C)c1ccc(C)c(C)c1	5	-12	-3	?	?	10µM*
CC1CN(c2nc(-c3ccc(Br)cc3)nnc2-c2ccccc2)CC(C)N1 (stereo not drawn)	-6	50	1	8.3µM*	?	?
CCc1nnc(NC(=O)c2cc(S(=O)(=O)N3CCOCC3)ccc2N2CCCCC2)s1	-10	-28	1	-19%	-19%	-16%
Cc1ccc(C)c(N2CCN(C(=O)c3c(C)oc4nc(C)nc(N5CCOCC5)c34)CC2)c1	.	-34	.	.	.	.
C/C(O)=c1/ccc2cccc3nc(C)nc1c23	-4	-79*	-2	?	?	?
CCOC(=O)c1cc(=O)n2c(nc3ccccc32)[nH]1	.	113	.	-11%	16%	4%
CCN(CCO)CCCC(C)Nc1ccnc2cc(Cl)ccc12 (stereo not drawn)	4	.	-3	0.17µM*	.	0.15µM*
CC(C)c1ccc(NC(=O)[C@H]2O[C@@H]3OC(C)(C)O[C@@H]3[C@H]3OC(C)(C)O[C@H]32)cc1	.	48	.	.	.	.
CCC(=O)N1CCc2cc(CNC(=O)Nc3ccc(OC)cc3OC)ccc21	.	10	.	.	.	.
C=C(C)[C@@H]1CC=C(CN2CCC(N3CCC(C(=O)N4CCCC4)CC3)CC2)CC1	-3	?	-2	2%	?	7.4µM*
CCn1c(C)cc(/C=C2/SC(=O)N(C(C)C(=O)OC)C2=O)c1C (stereo not drawn)	106*	-13	48*	111%	?	53%
O=C(NCc1cc(Br)cc(Br)c1OC(=O)c1ccccc1[N+](=O)[O-])c1ccccc1	8	-1	-1	5.2µM*	?	5%
CN(C)CCN(C(=O)C1CCCCC1)c1nc2cc3c(cc2s1)OCCO3	.	-9	.	.	.	.
CCCc1nnc(NC(=O)c2nc(SCC)ncc2Cl)s1	.	-3	.	.	.	.
O=C(Nc1ccc(Cl)cc1)Nc1ccc(Cl)c(C(F)(F)F)c1	.	-99*	.	.	.	.
CCN(CC)S(=O)(=O)c1ccc2c(c1)c(=O)c(C(=O)NCCc1ccc(OC)c(OC)c1)cn2C	2	-22	-2	?	-19%	?
CCc1ccc2oc(-c3cccc(N)c3)nc2c1	29	166	23	i	?	346%
CCn1cc(C(=O)OCC(=O)Nc2cc(Cl)ccc2C)c(=O)c2ccc(C)nc21	.	-8	.	.	.	.
N/C(=N\OC(=O)c1ccc(Cl)cc1)c1ccccn1	33	53	7	-138%	?	-58%
CC(=O)c1cccc(Nc2nc(-c3sc(N)nc3C)cs2)c1	42	20	20*	17µM*	?	?
CC(C)C(=O)Nc1ccc(N2CCOCC2)c(S(=O)(=O)Nc2ccccc2Cl)c1	.	-21	.	.	-25%	.
